PubChem BioAssay (Tox21)
Records with an inconclusive call do not appear. The source made the active and inactive calls. Unless noted, the call rests on the fitted dose curve.

Key:
[1] = Nuclear factor erythroid 2-related factor 2/antioxidant responsive element (Nrf2/ARE) small molecule agonists: qHTS cell viability counter screen in human keratinocytes (AID 1919968; active means well fitted curve in the direction sought with a large enough effect in the repeat runs; an effect the other way counts as inactive or inconclusive; further: nearly all actives have a fitted effect of over 55% in size)
Procedure, shortened: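 Measured as CellTiter-Fluor fluorescence, this readout tracks cytotoxicity in the same wells as the ARE-luciferase screen. HaCaT reporter cells (1,500/well) received compounds after a 5 h pre-incubation and were exposed for 23 h.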

[2] = Nuclear factor erythroid 2-related factor 2/antioxidant responsive element (Nrf2/ARE) small molecule agonists: luciferase reporter gene qHTS assay in human keratinocytes (AID 1919969); further: nearly all actives have a fitted effect of over 35% in size
[3] = target: Gonadotropin-releasing hormone receptor (Homo sapiens) (UniProt P30968); assay: Human gonadotropin-releasing hormone receptor (GnRHR) small molecule agonists, calcium flux assay in GnRHR-HEK293 cells (AID 1920063); further: nearly all actives have a fitted effect of over 35% in size
Procedure, shortened: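 Fluorescence kinetics (480 nm excitation, 540 nm emission; 3 min, 1 s steps) report calcium mobilisation in human GnRHR-HEK293 cells in agonist mode. Dye incubation: 1 h, 37 C.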

[4] = target: KiSS-1 receptor (Homo sapiens) (UniProt Q969F8); assay: Human kisspeptin (KISS1R) small molecule agonists, calcium flux assay in KISS1R-HEK293 cells (AID 1920064; active means well fitted curve in the direction sought with a large enough effect in the repeat runs; an effect the other way counts as inactive or inconclusive)
Procedure, shortened: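 Measures KISS1R agonism through calcium-sensitive dye fluorescence in stably transfected HEK293 cells, read for 3 min after pin-tool compound delivery; 15-point titrations in triplicate.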

[5] = G protein-coupled receptor (GPCR) small molecule agonists, calcium flux assay: HEK293 wild type cell line counter screen (AID 1920065)
Procedure, shortened: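 Readout: fluorescence at 480 nm excitation/540 nm emission, sampled at 1 s intervals for 3 min. Cells had been cultured 18 h, then dye-loaded 1 h at 37 C before compound or ATP addition.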

[6] = p53 small molecule agonists, cell-based qHTS assay with human liver microsomes (AID 1963577)
Procedure, shortened: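 Fluorescence of the beta-lactamase reporter in p53RE-bla cells, detected with LiveBLAzer substrate (2 h, room temperature, dark), served as the read-out after 16 h compound exposure at 37 C with human liver microsomes and NADPH, each 0.5 mg/mL final.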

[7] = p53 small molecule agonists, cell-based qHTS assay with rat liver microsomes (AID 1963578)
Procedure, shortened: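 Cells carrying a p53 response element–beta-lactamase reporter were plated and rested 5 h, then dosed with compound in DMSO plus rat liver microsomes and NADPH, each at 0.5 mg/mL final. After 16 h at 37 C, LiveBLAzer substrate was added for 2 h.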

[8] = p53 small molecule agonists, cell-based qHTS assay with human liver microsomes: qHTS cell viability counter screen (AID 1963579); further: nearly all actives have a fitted effect of over 45% in size
Procedure, shortened: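 Cytotoxicity counter screen: p53RE-bla, 4,000 cells/well; 5 h settle, 37 C/5% CO2; cpd + HLM 0.5 mg/mL + NADPH 0.5 mg/mL (final); 16 h, 37 C; CellTiter-Glo, 30 min RT, luminescence.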

[9] = p53 small molecule agonists, cell-based qHTS assay with rat liver microsomes: qHTS cell viability counter screen (AID 1963580); further: nearly all actives have a fitted effect of over 45% in size
Procedure, shortened: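 HCT-116 p53RE-bla, 4,000 cells/well, 5 h pre-incubation; cpd + rat liver microsomes 0.5 mg/mL + NADPH 0.5 mg/mL (final); 16 h, 37 C; CellTiter-Glo, 30 min RT; luminescence.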

[10] = p53 small molecule agonists, cell-based qHTS assay: qHTS cell viability counter screen (AID 1963581); further: nearly all actives have a fitted effect of over 45% in size
Procedure, shortened: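 In the same plates used for the p53 bla reporter, HCT-116 cells given compounds for 16 h at 37 C received CellTiter-Glo; luminescence was recorded 30 min later at room temperature.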

[11] = p53 small molecule agonists, cell-based qHTS assay (AID 1963582; active means well fitted activation curve with a large enough effect in the signal ratio in the repeat runs, not every such curve was filed as active; the % refers to the signal ratio)
Procedure, shortened: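 Compounds are pin-transferred in DMSO onto p53RE-bla cells and incubated 16 h at 37 C. The B/G FRET beta-lactamase substrate is then applied for 2 h at RT and fluorescence recorded.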

[12] = target: 5-hydroxytryptamine receptor 2A (Homo sapiens) (UniProt P28223); assay: 5-hydroxytryptamine receptor 2A (HTR2A) small molecule antagonists, cell-based qHTS assay (AID 1963586); further: nearly all actives have a fitted effect of over 45% in size
Procedure, shortened: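 Antagonist-mode intracellular calcium assay: DOI (4 nM) added after 5 min compound pre-incubation at room temperature to dye-loaded HTR2A-CHO cells. Fluorescence followed for 3 min, sampled every second.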

[13] = target: 5-hydroxytryptamine receptor 2A (Homo sapiens) (UniProt P28223); assay: 5-hydroxytryptamine receptor 2A (HTR2A) small molecule agonists, cell-based qHTS assay (AID 1963587); further: nearly all actives have a fitted effect of over 30% in size
Procedure, shortened: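 Kinetic calcium-flux fluorescence (2 min, 1 sec intervals) after compound addition in agonist mode. HTR2A-CHO cells were cultured 18 h, then dye-loaded 1 h at 37 C.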

[14] = target: Muscarinic acetylcholine receptor M1 (Homo sapiens) (UniProt P11229); assay: Cholinergic receptor muscarinic 1 (CHRM1) small molecule antagonists, cell-based qHTS assay (AID 1963588); further: nearly all actives have a fitted effect of over 40% in size
Procedure, shortened: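 CHRM1-CHO calcium-flux assay, antagonist mode. Cells were seeded 18 h, dye-loaded 1 h at 37 C and given compound for 5 min at RT, then acetylcholine was added at 50nM. FDSS fluorescence was read 3 min; 15 concentrations, three runs.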

[15] = target: Muscarinic acetylcholine receptor M1 (Homo sapiens) (UniProt P11229); assay: Cholinergic receptor muscarinic 1 (CHRM1) small molecule agonists, cell-based qHTS assay (AID 1963589); further: nearly all actives have a fitted effect of over 35% in size
Procedure, shortened: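 Each compound was tested at 15 concentrations across three independent runs on dye-loaded CHO cells stably expressing human CHRM1, reading intracellular calcium fluorescence kinetically at 1 sec intervals.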

[16] = cAMP Responsive Elements (CRE) small molecule agonists, cell-based qHTS assay (AID 1963590)
Procedure, shortened: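 Cell line: CRE-bla HEK 293T; medium DMEM/10% dialyzed FBS/0.1 mM NEAA/1 mM pyruvate/25 mM HEPES; 3 h compound exposure; beta-lactamase FRET readout after 2 h substrate loading at RT.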

[17] = cAMP Responsive Elements (CRE) small molecule antagonists, cell-based qHTS assay (AID 1963591; active means well fitted inhibition curve with a large enough effect in the signal ratio in the repeat runs, not every such curve was filed as active; the % refers to the signal ratio)
Procedure, shortened: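 Inhibition of NKH477-driven (0.25 uM final) CRE-beta-lactamase signal in HEK293T cells, 3 h compound exposure at 37 °C, detected by FRET substrate fluorescence.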

[18] = target: Beta-2 adrenergic receptor (Homo sapiens) (UniProt P07550); assay: Adrenergic beta2 receptor (ADRB2) small molecule antagonists, cell-based qHTS assay (AID 1963592); further: series mostly up to about 92 µM; nearly all actives have a fitted effect of over 50% in size
Procedure, shortened: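 Cells (CHO, stable ADRB2 overexpression) incubated 18-20hr at 37C; compounds added from DMSO; agonist mix (1nM isoproterenol, 100uM IBMX, 25uM Ro-20-1724) added; 0.5hr RT; d2-cAMP and anti-cAMP-cryptate added; 1hr RT; 665/615 nm read.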

[19] = target: D(2) dopamine receptor (Homo sapiens) (UniProt P14416); assay: Dopamine D2 receptor (DRD2) small molecule antagonists, cell-based qHTS assay (AID 1963595; active means well fitted inhibition curve with a large enough effect in the signal ratio in the repeat runs, with a control signal flat; the % refers to the signal ratio)
Procedure, shortened: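 Cells were plated and grown for 24 h at 37 °C. Ro20-1724 (0.1 mM final) went in first, then compound for 10 min. NKH477 (200 nM) with quinpirole (12 nM) followed for 30 min at RT, then HTRF detection reagents for 1 h.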

[20] = target: D(2) dopamine receptor (Homo sapiens) (UniProt P14416); assay: Dopamine D2 receptor (DRD2) small molecule agonists, cell-based qHTS assay (AID 1963594); further: nearly all actives have a fitted effect of over 35% in size
Procedure, shortened: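 cAMP accumulation in DRD2-HEK293 cells measured by HTRF after 1 h detection; compounds added 10 min before NKH477 (200nM […]) forskolin-analogue stimulation, 30 min at room temperature, with Ro20-1724 present at 0.1 mM final.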

Measured: Potency

KiSS-1 receptor (Homo sapiens), sequence (Q969F8 whole entry, looked up): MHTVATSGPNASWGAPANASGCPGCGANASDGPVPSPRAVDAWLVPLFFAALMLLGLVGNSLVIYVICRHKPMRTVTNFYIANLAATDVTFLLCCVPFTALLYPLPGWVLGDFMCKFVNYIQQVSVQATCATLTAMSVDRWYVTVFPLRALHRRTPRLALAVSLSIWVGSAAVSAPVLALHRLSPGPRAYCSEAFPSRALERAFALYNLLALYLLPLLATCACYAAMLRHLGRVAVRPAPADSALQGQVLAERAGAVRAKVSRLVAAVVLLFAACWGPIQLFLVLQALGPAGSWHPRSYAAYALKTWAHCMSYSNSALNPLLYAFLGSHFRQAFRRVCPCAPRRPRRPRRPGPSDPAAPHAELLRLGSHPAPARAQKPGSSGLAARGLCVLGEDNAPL
D(2) dopamine receptor (Homo sapiens), sequence (P14416 whole entry, looked up): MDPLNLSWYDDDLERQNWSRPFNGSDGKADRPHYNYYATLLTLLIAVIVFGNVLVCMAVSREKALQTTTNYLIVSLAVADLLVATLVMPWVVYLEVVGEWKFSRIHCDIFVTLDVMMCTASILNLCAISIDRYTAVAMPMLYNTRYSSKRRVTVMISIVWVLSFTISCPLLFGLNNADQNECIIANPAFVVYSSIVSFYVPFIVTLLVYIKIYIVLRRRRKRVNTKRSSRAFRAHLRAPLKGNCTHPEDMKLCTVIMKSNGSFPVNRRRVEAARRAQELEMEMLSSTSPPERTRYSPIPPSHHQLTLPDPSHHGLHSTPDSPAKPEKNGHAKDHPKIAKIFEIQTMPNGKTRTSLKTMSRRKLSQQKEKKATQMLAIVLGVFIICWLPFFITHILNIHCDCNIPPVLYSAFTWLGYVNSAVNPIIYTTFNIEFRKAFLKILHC
5-hydroxytryptamine receptor 2A (Homo sapiens), sequence (P28223 whole entry, looked up): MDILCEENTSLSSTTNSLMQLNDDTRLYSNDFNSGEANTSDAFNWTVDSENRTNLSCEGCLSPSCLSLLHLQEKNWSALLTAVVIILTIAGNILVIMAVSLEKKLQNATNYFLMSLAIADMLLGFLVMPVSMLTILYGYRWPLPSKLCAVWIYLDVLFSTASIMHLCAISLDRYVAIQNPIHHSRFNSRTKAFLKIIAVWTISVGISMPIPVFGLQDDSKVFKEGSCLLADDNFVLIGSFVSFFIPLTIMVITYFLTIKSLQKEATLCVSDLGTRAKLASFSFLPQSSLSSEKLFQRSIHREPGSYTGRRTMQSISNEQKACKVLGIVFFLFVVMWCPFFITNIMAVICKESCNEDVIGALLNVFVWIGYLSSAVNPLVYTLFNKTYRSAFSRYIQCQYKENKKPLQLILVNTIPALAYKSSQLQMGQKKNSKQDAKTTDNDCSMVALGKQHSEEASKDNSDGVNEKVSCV
Beta-2 adrenergic receptor (Homo sapiens), sequence (P07550 whole entry, looked up): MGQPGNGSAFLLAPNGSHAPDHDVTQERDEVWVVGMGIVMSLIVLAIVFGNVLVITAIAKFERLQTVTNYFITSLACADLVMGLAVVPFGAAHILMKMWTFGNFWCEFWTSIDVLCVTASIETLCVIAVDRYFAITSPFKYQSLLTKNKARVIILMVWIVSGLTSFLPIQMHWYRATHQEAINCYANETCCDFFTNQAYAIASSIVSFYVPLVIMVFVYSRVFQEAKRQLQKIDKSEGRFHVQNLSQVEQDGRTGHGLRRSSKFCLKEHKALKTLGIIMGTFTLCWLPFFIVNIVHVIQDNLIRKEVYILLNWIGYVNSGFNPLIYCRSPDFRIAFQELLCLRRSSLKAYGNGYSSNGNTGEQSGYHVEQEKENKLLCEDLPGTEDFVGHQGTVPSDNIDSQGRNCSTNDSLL
Gonadotropin-releasing hormone receptor (Homo sapiens), sequence (P30968 whole entry, looked up): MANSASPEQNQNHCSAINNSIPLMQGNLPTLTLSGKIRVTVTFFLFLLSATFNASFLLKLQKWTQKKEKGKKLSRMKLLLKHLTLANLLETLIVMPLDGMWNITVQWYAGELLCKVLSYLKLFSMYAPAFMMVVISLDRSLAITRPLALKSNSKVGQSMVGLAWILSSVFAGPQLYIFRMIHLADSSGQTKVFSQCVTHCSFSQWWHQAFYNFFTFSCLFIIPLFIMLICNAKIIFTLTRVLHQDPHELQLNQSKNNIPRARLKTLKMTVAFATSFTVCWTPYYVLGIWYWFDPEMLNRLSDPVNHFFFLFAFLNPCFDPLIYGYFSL
Muscarinic acetylcholine receptor M1 (Homo sapiens), sequence (P11229 whole entry, looked up): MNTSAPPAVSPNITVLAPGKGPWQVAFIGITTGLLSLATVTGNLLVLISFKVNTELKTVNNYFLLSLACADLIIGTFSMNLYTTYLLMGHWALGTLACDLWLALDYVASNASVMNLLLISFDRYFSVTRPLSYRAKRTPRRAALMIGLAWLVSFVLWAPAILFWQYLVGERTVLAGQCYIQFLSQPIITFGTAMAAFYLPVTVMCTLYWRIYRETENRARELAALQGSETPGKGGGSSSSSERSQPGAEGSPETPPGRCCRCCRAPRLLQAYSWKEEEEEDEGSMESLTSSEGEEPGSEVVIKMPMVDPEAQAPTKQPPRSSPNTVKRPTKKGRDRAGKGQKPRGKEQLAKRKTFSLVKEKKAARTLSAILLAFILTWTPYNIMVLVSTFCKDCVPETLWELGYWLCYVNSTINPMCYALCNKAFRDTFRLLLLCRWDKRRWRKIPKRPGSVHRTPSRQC

Nc1cccc(S(=O)(=O)O)c1
inactive: [1] | [2] | [3] | [4] | [5] | [6] | [7] | [8] | [9] | [10] | [11] | [12] | [13] | [14] | [15] | [16] | [17] | [18] | [19]

C/C=C(\C)C#N
inactive: [1] | [2] | [3] | [4] | [5] | [6] | [7] | [8] | [9] | [10] | [11] | [12] | [13] | [14] | [15] | [16] | [17] | [18] | [19]

Clc1cccnc1
inactive: [1] | [2] | [3] | [4] | [5] | [6] | [7] | [8] | [9] | [10] | [11] | [12] | [13] | [14] | [15] | [16] | [17] | [18] | [20] | [19]

CCCC(=O)C(CC)Sc1ccoc1C (stereo unspecified)
inactive: [1] | [2] | [3] | [4] | [5] | [6] | [7] | [8] | [9] | [10] | [11] | [12] | [13] | [14] | [15] | [16] | [17] | [18] | [20] | [19]

CCOC(=O)[C@H](CCc1ccccc1)N[C@H]1CS[C@H](c2cccs2)CN(CC(=O)O)C1=O
inactive: [1] | [2] | [3] | [4] | [5] | [6] | [7] | [8] | [9] | [10] | [11] | [12] | [13] | [14] | [15] | [16] | [17] | [18] | [19]

Cn1cnc2ncnc(N)c21
inactive: [1] | [2] | [3] | [4] | [5] | [6] | [7] | [8] | [9] | [10] | [11] | [12] | [13] | [14] | [15] | [16] | [17] | [18] | [20] | [19]

COc1ccccc1N1CCN(CC(O)COc2cc(OC)c(OC)c(OC)c2)CC1 (stereo unspecified)
inactive: [1] | [2] | [3] | [4] | [5] | [6] | [7] | [8] | [9] | [10] | [11] | [12] | [13] | [14] | [15] | [16] | [17] | [18] | [19]
